Assay outcomes from PubChem.
An excerpt weighted towards active compounds, which were near 9% of everything screened.
Luc counter: Counterscreen for Luciferase (Kinase-Glo TM) Inhibition | Kinase-Glo luciferase, ATP luminescence, 8 min | Potency, µM (doses to about 38.3 µM), for inactives: top-dose activity change, negative = inhibition, usual class: inhibitors | Luciferin 4-monooxygenase (Photuris pensylvanica), Q27757 | 200,000 tested, 0.28% active; also: % is scaled to controls: 0 for no effect and ±100 for the full control effect; nearly all actives have a fitted effect of over 60% in size
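Luminescence was the read-out, taken after 8-minute incubation at ambient temperature. Luciferase turned over luciferin with 10 uM ATP in imidazole pH 7.2 buffer containing KCl, MgCl2, Tween 20 and BSA.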
HttQ103 aggreg: qHTS Multiplex Assay to Identify Dual Action Probes in a Cell Model of Huntington: Aggregate Formation (GFP). PC12 HttQ103-GFP aggregates, Acumen cytometry, 40 h. Potency, µM (titrated, usually from 46.1 µM), for the others: at the highest dose activity change, negative = inhibition, most hits filed as inhibitors. 220,000 tested, 1.1% active; also: % is scaled to controls: 0 for no effect and ±100 for the full control effect; nearly all actives have a fitted effect of over 60% in size
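PC12 cells with ecdysone-inducible HTT exon1 Q103-GFP, induced by 100 nM tebufenozide, given compounds in a concentration series. GFP aggregates (1–25 um, 6 SD above background) counted in lysates by laser-scanning cytometry, 488 nm excitation.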
HTT cytoprotect: qHTS Multiplex Assay to Identify Dual Action Probes in a Cell Model of Huntington: Cytoprotection (ATP); PC12 HTT-Q103 induced, cytoprotection, ATP luminescence, 40 h; Potency, µM (series often up to 56.4 µM), without a hit: cytoprotection (ATP increase), hits mostly activators; 230,000 tested, 0.14% active; AID 1471, 2008; also: % of control where 0% means no effect; nearly all actives have a fitted effect of over 45% in size
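Readout: ATPlite luminescence (ATP level). Model: stable PC12, inducible Htt exon1 Q103-GFP. Inducer: tebufenozide, 100 nM final. Compounds: dose series. No G418 in medium.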
ALDH1A1 inh: qHTS Assay for Inhibitors of Aldehyde Dehydrogenase 1 (ALDH1A1); Aldehyde dehydrogenase 1A1 (Homo sapiens), P00352; Purified ALDH1A1, NADH fluorescence, propionaldehyde substrate; Potency, µM (doses to about 75.3 µM), without a hit: at the top dose activity, negative = inhibition, actives largely listed as inhibitors; 220,000 tested, 7.3% active; AID 1030, 2008; active = well fitted inhibition curve with a large enough effect, not every such curve was filed as active; inconclusive = small, poorly fitted or top-dose-only effect, or another doubt; inactive = no such curve, though single readings can be large or run the other way;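 also: plate controls were no enzyme wells and a reference inhibitor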
Target sequence (P00352 whole entry, looked up): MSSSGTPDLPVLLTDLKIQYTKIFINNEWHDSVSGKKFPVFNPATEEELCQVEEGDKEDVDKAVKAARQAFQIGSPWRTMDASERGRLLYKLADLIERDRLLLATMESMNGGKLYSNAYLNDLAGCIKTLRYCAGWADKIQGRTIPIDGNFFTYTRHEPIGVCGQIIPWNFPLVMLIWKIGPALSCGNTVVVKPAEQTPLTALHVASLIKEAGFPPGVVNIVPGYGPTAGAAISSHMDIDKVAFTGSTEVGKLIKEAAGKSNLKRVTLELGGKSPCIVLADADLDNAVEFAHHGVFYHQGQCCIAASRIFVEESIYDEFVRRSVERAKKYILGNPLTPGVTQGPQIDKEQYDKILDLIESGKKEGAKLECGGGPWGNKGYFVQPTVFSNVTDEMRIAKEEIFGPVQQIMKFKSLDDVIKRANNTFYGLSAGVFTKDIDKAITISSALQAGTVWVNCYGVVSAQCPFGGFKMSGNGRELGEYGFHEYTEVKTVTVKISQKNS
HPGD block: qHTS Assay for Inhibitors of HPGD (15-Hydroxyprostaglandin Dehydrogenase). 15-hydroxyprostaglandin dehydrogenase [NAD(+)] (Homo sapiens), P15428. purified HPGD, NADH fluorescence kinetic, PGE2 substrate. Potency, µM, for inactives: top-dose activity change, negative = inhibition, hits mostly inhibitors. 150,000 tested, 4.3% active. AID 894, 2007; active = well fitted inhibition curve with a large enough effect, not every such curve was filed as active; inconclusive = small, poorly fitted or top-dose-only effect, or another doubt; inactive = no such curve, though single readings can be large or run the other way; also: % is scaled to controls: 0 for no effect and ±100 for the full control effect
Target sequence (P15428 whole entry, looked up): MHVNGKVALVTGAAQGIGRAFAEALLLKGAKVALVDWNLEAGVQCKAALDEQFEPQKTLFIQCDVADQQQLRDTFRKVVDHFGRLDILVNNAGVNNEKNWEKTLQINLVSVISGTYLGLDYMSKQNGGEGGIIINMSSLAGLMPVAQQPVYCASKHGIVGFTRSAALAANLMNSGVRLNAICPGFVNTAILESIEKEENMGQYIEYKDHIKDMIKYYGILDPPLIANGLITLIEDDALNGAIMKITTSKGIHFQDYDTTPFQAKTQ
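NADH formation kinetics: reaction with 30 uM PGE2 and 1 mM NAD+ (final), 20 nM enzyme, Tris-HCl pH 8 with Tween 20, after 15 min compound preincubation at room temperature. Fluorescence change, last versus first of five reads.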
LMNA splice mod: qHTS Assay for Modulators of Lamin A Splicing; HeLa LMNA splicing GFP/RFP minigene ratio, 48 h; Potency, µM (doses to about 46.1 µM), inactives show at the top dose ratio change, negative = inhibition, hits mostly inhibitors; 200,000 tested, 0.01% active; active = well fitted inhibition curve with a large enough effect in the signal ratio, with a control signal flat, not every such curve was filed as active; inconclusive = small, poorly fitted or top-dose-only effect, or effect the other way, or a change in a side signal; the % refers to the signal ratio; also: % is scaled to controls: 0 for no effect and ±100 for the full control effect
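S3 HeLa cells stably expressing lamin A-EGFP splicing minigene plus DsRed2, 600 cells/well, 48 h compound exposure at 37C. Laser-scanning cytometry; analysed as GFP (500-530 nm)/RFP (575-640 nm) total intensity ratio; 0.5% DMSO vehicle.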
Starred values were filed as active, the others as inactive; [ ] = remark or other dose. Unless noted, calls follow the shape of the dose curve; as a rule, active = well fitted curve in the direction sought with a large enough effect; inconclusive = small, poorly fitted or top-dose-only effect, or another doubt; inactive = no such curve, though single readings can be large; an effect the other way counts as inactive or inconclusive. Potency is read from the fitted curve at half-maximal effect.

How did O=C1C2C3C=CC(C3)C2C(=O)N1CCCCCCN1C(=O)C2C3C=CC(C3)C2C1=O (stereo not given) do in these assays?
Luc counter: 11µM*; HttQ103 aggreg: -12%[9.22 µM]; HTT cytoprotect: -28%[10 µM]; ALDH1A1 inh: 8%

How did CCCCCc1ccc(S(=O)(=O)NCCc2ccncc2)cc1 do in these assays?
Luc counter: -1%; HttQ103 aggreg: 11µM*; HTT cytoprotect: -8%; ALDH1A1 inh: -9%; HPGD block: -2%; LMNA splice mod: inconclusive

What do the screens show for `Cc1c(C(=O)N2CCC(C)CC2)c(S(=O)(=O)NCc2ccc(Br)cc2)c(C)n1C`?
LMNA splice mod: -2%[46 µM]

How did Cc1cc(C)cc(NS(=O)(=O)c2ccc(NC(=S)NC(=O)c3cccs3)cc2)c1 do in these assays?
Luc counter: 2%; HttQ103 aggreg: -29%; ALDH1A1 inh: 10µM*; HPGD block: -14%; LMNA splice mod: inconclusive

How did O=C(Nc1ccccc1)c1ccc(N2CCN(c3ccccn3)CC2)c(S(=O)(=O)N2CCOCC2)c1 do in these assays?
Luc counter: -1%; HttQ103 aggreg: -2%; HTT cytoprotect: -4%; ALDH1A1 inh: 28µM*; HPGD block: inconclusive; LMNA splice mod: -1%

Results for Clc1cccc(OCCN2CCNCC2)c1 ?
Luc counter: 1%; HttQ103 aggreg: -9%; ALDH1A1 inh: 18µM*; HPGD block: -2%; LMNA splice mod: inconclusive

How did Cc1c(C(=O)N2CCCCCC2)nnn1-c1nonc1N do in these assays?
Luc counter: -2%; HttQ103 aggreg: -5%; HTT cytoprotect: 2%; ALDH1A1 inh: 11µM*; HPGD block: 32µM*; LMNA splice mod: -4%

Results for C#C[C@]1(O)CC[C@H]2[C@H]3[C@H](CC[C@@]21C)C1=C(CC(=O)CC1)C[C@@H]3C ?
HttQ103 aggreg: 8%; HTT cytoprotect: -11%

Results for COc1ccc(-n2nnc3c(SCC(=O)NCc4ccco4)ncnc32)cc1 ?
Luc counter: -12%; HttQ103 aggreg: inconclusive; HTT cytoprotect: 2%; ALDH1A1 inh: inconclusive; HPGD block: 28µM*; LMNA splice mod: inconclusive

Results for O=C(Nc1ccc(Cc2ccncc2)cc1)c1ccc(N2CCOCC2)c([N+](=O)[O-])c1 ?
Luc counter: 1%; HttQ103 aggreg: inconclusive; ALDH1A1 inh: inconclusive; LMNA splice mod: inconclusive

How did Cc1onc(-c2ccccc2Cl)c1C(=O)NC(=S)Nc1ccccc1F do in these assays?
Luc counter: 1%; HttQ103 aggreg: -6%[9.22 µM]; HTT cytoprotect: -10%; ALDH1A1 inh: 3.2µM*

What do the screens show for `O=C(c1ccc2nc(N3CCCCC3)sc2c1)N1CCN(c2ccccn2)CC1`?
Luc counter: -1%; HttQ103 aggreg: -15%; HTT cytoprotect: 0%; ALDH1A1 inh: 28µM*; HPGD block: inconclusive; LMNA splice mod: -3%

Results for COCC(C)n1c(SCc2cc(C(=O)OC)c(C)o2)nc2ccccc2c1=O (stereo not given) ?
HttQ103 aggreg: 4%[9.22 µM]; HTT cytoprotect: 18%[10 µM]

How did Cc1ccc2nc(COc3ccccc3NC(=O)c3ccccc3C)cc(=O)n2c1 do in these assays?
LMNA splice mod: -1%[46 µM]

Results for CC1(C)CC(=O)C2=C(C1)N(Cc1ccco1)C(=O)C2(NC(=O)C1CCCCC1)C(F)(F)F (stereo not given) ?
Luc counter: -2%; HttQ103 aggreg: 5.6µM*; HTT cytoprotect: -4%; ALDH1A1 inh: -2%; HPGD block: 0%; LMNA splice mod: 14%

Results for CCOc1ccc(C(=O)c2ccc(OCC)c(N)c2)cc1N ?
Luc counter: 1%; HttQ103 aggreg: 3%; HTT cytoprotect: -16%; ALDH1A1 inh: -1%; HPGD block: -5%; LMNA splice mod: -12%

What do the screens show for `Cc1ccc(-n2ncc3c(NCCCc4ccccc4)ncnc32)cc1C`?
LMNA splice mod: -11%[46 µM]

What do the screens show for `O=C(CNc1ccccc1)c1ccc([N+](=O)[O-])cc1`?
Luc counter: -2%; HttQ103 aggreg: 14%; HTT cytoprotect: 27%[10 µM]; ALDH1A1 inh: 3.5µM*; HPGD block: inconclusive; LMNA splice mod: -11%

How did Cc1cc(C(=O)NCCCC(=O)O)c(C)o1 do in these assays?
Luc counter: 2%; HttQ103 aggreg: 3%; HTT cytoprotect: 3%; ALDH1A1 inh: 0%; HPGD block: -6%; LMNA splice mod: -1%

Results for CCCS(=O)(=O)N1CCN(CC2CC=CCC2)CC1 (stereo not given) ?
Luc counter: 3%; HttQ103 aggreg: -4%; HTT cytoprotect: 1%; ALDH1A1 inh: -6%; HPGD block: 1%; LMNA splice mod: 15%

How did COc1ccc(NC(=O)Cn2cnc3c(cnn3-c3ccc(C)c(C)c3)c2=O)c(OC)c1 do in these assays?
Luc counter: -2%; HttQ103 aggreg: -9%; HTT cytoprotect: -45%; ALDH1A1 inh: inconclusive; HPGD block: inconclusive; LMNA splice mod: 14%

Results for NSc1nc(N)c2nc(-c3ccccc3)c(-c3ccccc3)nc2n1 ?
Luc counter: 0%; HttQ103 aggreg: 21%; HTT cytoprotect: -1%; ALDH1A1 inh: 14µM*

What do the screens show for `COc1ccc(C2N=C(N)Nc3nc4ccccc4n32)cc1` (stereo not given)?
LMNA splice mod: 1%[46 µM]

What do the screens show for `Cn1c(=O)c2cc(S(=O)(=O)Nc3cc(C(=O)O)cc(C(=O)O)c3)ccc2n(C)c1=O`?
HttQ103 aggreg: 0%; HTT cytoprotect: -7%; ALDH1A1 inh: 3%

What do the screens show for `CCCc1cc(=O)c2c(O)ccc(OC)c2o1`?
HttQ103 aggreg: -1%[9.22 µM]; HTT cytoprotect: 5%[10 µM]; ALDH1A1 inh: 2%; LMNA splice mod: 22%[46 µM]

How did O=CNc1ccccc1Oc1ccccc1 do in these assays?
Luc counter: -1%; HttQ103 aggreg: 3%; HTT cytoprotect: -9%; ALDH1A1 inh: 6%; HPGD block: -7%; LMNA splice mod: 11%

Results for O=C(NCc1cccs1)c1cccn2c(=O)c3sccc3nc12 ?
Luc counter: 2%; HttQ103 aggreg: -26%; HTT cytoprotect: 20%; ALDH1A1 inh: inconclusive
